Values joined by “and” are separate entries in the source; they are usually repeats but may differ in a detail not shown here. Identical values can stand only once. About 50,000 (12%) of roughly 420,000 compounds were called active. A call without a number means that no potency is given here. About 26% were inconclusive and are not listed. Calls come from the whole dose curve; as a rule, active = well fitted inhibition curve with a large enough effect; inconclusive = small, poorly fitted or top-dose-only effect; inactive = flat fitted curve, though single readings scatter. For the sample, actives were picked, then their nearest neighbours and some compounds at random.
Assay: qHTS for Inhibitors of human tyrosyl-DNA phosphodiesterase 1 (TDP1): qHTS in cells in presence of CPT; note: nearly all actives have a fitted effect of over 55% in size
Conditions: chicken DT40 Tdp1-/-;hTDP1 cells + 20 nM CPT, ATP luminescence, 48 h; series mostly up to 46.2 µM
Method in brief: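 Chicken DT40 Tdp1-/- cells complemented with human TDP1, 400 cells/well, exposed to compounds plus 20 nM camptothecin for at least 48 h at 37 C; viability read as ATP content by CellTiter-Glo luminescence.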
With `O=C1OC(Cc2ccccc2)C(c2ccccc2)C1=O` (stereo unspecified) the Potency was “inactive”.
With `Cc1cccc(N2CCN(S(=O)(=O)c3ccc(-c4cc(C)no4)s3)CC2C)c1` (stereo unspecified) the Potency was “inactive”.
For `O=C(/C=C/c1ccc2c(c1)OCO2)NCc1ccc(F)cc1`, the Potency was “inactive”.
For `CCCCc1nn2c(=O)cc(COC(=O)c3cccc(NC(=O)COc4ccccc4)c3)nc2s1`, the Potency was “inactive”.
For `Cc1c(NC(=O)C(C)OC(=O)c2ccccc2O)c(=O)n(-c2ccccc2)n1C` (stereo unspecified), the Potency was “inactive”.
In the case of `CSc1ncccc1C(=O)OCc1ccc(Br)cc1`, the Potency is reported as “inactive”.
With `O=C(CN(C(=O)CCC(=O)Nc1nccs1)c1ccc(F)cc1)NCc1ccc2c(c1)OCO2` the Potency was “inactive”.
For `C=CCN(CC=C)S(=O)(=O)c1ccc(C(=O)Nc2nc3c(s2)CCc2ccccc2-3)cc1`, the Potency was 16.4 µM (active).
In the case of `O=C1C(=O)N(c2ccccc2)C(c2ccccc2)C1c1ccccc1` (stereo unspecified), the Potency is reported as “inactive”.
For `O=C1COc2ccc(C(=O)COC(=O)CCOc3ccccc3)cc2N1`, the Potency was “inactive”.
For `COc1ccccc1-c1cc(C(=O)N2CCCCC2)no1`, the Potency was “inactive”.
For `Cc1nc2ccc(C(=O)N3CCN(c4ccccc4)CC3)cc2s1`, the Potency was “inactive”.
In the case of `Cc1cc(C)cc(-c2nnc(SCC(=O)NC3CC3)o2)c1`, the Potency is reported as “inactive”.
With `CC(=O)Nc1ccc(Nc2c3ccccc3nc3ccccc23)cc1` the Potency was 0.326 µM (active).
For `COc1ccc([C@H]2CC(=O)C=C(c3ccc(C)cc3)C2)cc1`, the Potency was “inactive”.
In the case of `COC(CNC(=O)c1ccc2c(c1)ncn2-c1cc(C)cc(C)c1)OC`, the Potency is reported as “inactive”.
In the case of `COc1ccc(Cl)cc1C=CC=Nc1ccc(S(N)(=O)=O)cc1`, the Potency is reported as 18.4 µM (active).
For `Cc1cccc(NC(=O)c2ccc(COc3ccccc3[N+](=O)[O-])o2)n1`, the Potency was “inactive”.
For `CC(=O)Nc1ccc(S(=O)(=O)Nc2cccc(NC(=O)C(C)(C)C)c2)cc1`, the Potency was “inactive”.
In the case of `COc1cc(NC(=O)c2cc(-c3ccc(F)cc3OC(C)C)n[nH]2)cc(OC)c1OC`, the Potency is reported as 14.6 µM (active).
In the case of `CNS(=O)(=O)c1cccc(C(=O)NCC2CCCCC2)c1`, the Potency is reported as “inactive”.
In the case of `COc1cccc(-c2ccc(SCC(=O)N3CCN(c4ccccc4)CC3)nn2)c1`, the Potency is reported as 16.4 µM (active).
In the case of `COCCN(C(=O)CC1CCCCC1)c1c(N)n(CC(C)C)c(=O)[nH]c1=O`, the Potency is reported as “inactive”.
With `Cc1ccc(CNC(=O)CC(NC(=O)c2ccccc2)c2ccccc2)cc1` (stereo unspecified) the Potency was “inactive”.
For `CC(C)(C)c1ccc(SCCc2ccncc2)cc1`, the Potency was 18.4 µM (active).
With `COc1ccc(S(=O)(=O)N2CCOCC2)cc1NC(=O)COc1ccccc1` the Potency was “inactive”.
In the case of `O=C(Nc1nnc(S(=O)(=O)N2CCCCCC2)s1)c1cccc(Br)c1`, the Potency is reported as 5.8 µM (active) and 25.9 µM (active).
With `COc1ccc(C)cc1NC(=O)CCCN1C(=O)NC(C)(C)C1=O` the Potency was “inactive”.
In the case of `CCc1ccccc1NC(=O)NCCN1CCCCC1`, the Potency is reported as “inactive”.
In the case of `CCC(C)NC(=O)C1c2ccccc2C(=O)N1Cc1ccccc1` (stereo unspecified), the Potency is reported as “inactive”.
In the case of `CC(=O)N1CCN(C(=O)C2(NC(=O)Nc3ccc(C)cc3)CCCCC2)CC1`, the Potency is reported as “inactive”.
In the case of `COc1ccc2occ(C(=O)c3ccc(N=C(C)N(C)C)cc3)c2c1`, the Potency is reported as 16.4 µM (active).
With `O=C(NC1CCN(Cc2ccccc2)CC1)c1ccccc1F` the Potency was “inactive”.
In the case of `COc1ccc(NC(=O)C2CCCN(S(=O)(=O)c3cccc4nonc34)C2)cc1Cl` (stereo unspecified), the Potency is reported as “inactive”.
In the case of `COc1cc2ccccc2cc1C(=O)Nc1ccc(N2CCOCC2)cc1`, the Potency is reported as “inactive”.
For `Cn1c(SCC(=O)N2CCCC2)nnc1-c1cccs1`, the Potency was “inactive”.
With `COc1ccc(S(=O)(=O)NCCc2c[nH]c3ccccc23)cc1OC` the Potency was “inactive”.
For `O=c1ccc(-c2ccc(S(=O)(=O)Nc3ccccc3)o2)n[nH]1`, the Potency was “inactive”.
With `COc1cccc(C(=O)CC(=O)C(=O)Nc2ccc([N+](=O)[O-])cc2C)c1` the Potency was 23.1 µM (active).
With `CSCCC(NC(=O)COc1ccccc1)C(=O)OCc1ccc(Cl)cc1` (stereo unspecified) the Potency was “inactive”.
With `NC(CSC(c1ccccc1)(c1ccccc1)c1ccc(-c2ccccc2)cc1)C(=O)O` (stereo unspecified) the Potency was “inactive”.
For `C[C@H](NC(=O)CC[C@H]1O[C@@H](n2ccc(=O)[nH]c2=O)[C@H](O)[C@@H]1O)c1cccc2ccccc12`, the Potency was “inactive”.
With `CC[C@]1(C(=O)OC)[C@H]2C(=O)N(C)C(=O)[C@H]2[C@H]2CN(C)C(=NCc3ccccc3)N21` the Potency was “inactive”.
In the case of `CCOC(=O)C(=Cc1ccccc1)C(=O)c1ccccc1`, the Potency is reported as 18.4 µM (active).
In the case of `CC1(C(=O)NS(=O)(=O)c2cccc(F)c2)CCN1C(=O)Cc1cc(F)ccc1F` (stereo unspecified), the Potency is reported as “inactive”.
With `COc1ccc(/C=C/c2noc(-c3ccccc3OC(C)=O)n2)cc1` the Potency was “inactive”.
For `Cc1ccc(CCN2CC(C(=O)NCCc3ccccc3)CC2=O)cc1` (stereo unspecified), the Potency was “inactive”.
With `CN(C)C(=S)N=c1ssc(=S)n1Cc1ccco1` the Potency was 1.64 µM (active).
With `CN(C(=O)COC(=O)c1ccc(Br)o1)c1c(N)n(Cc2ccccc2)c(=O)[nH]c1=O` the Potency was “inactive”.
In the case of `COc1ccc(NC(=O)C(CC(C)C)NC(=O)C2CCC(C)CC2)cc1` (stereo unspecified), the Potency is reported as “inactive”.
In the case of `COc1cccc(NC(=O)CSc2cc(=O)n(C)c3ccc(Cl)cc23)c1`, the Potency is reported as 23.1 µM (active).
For `C/C(=N\NC(=O)c1ccc(CSc2nc(C)cc(C)n2)cc1)C1CCCCC1`, the Potency was “inactive”.
For `C=CCOc1ccc(/C=C/C(=O)OCC(=O)NC(C)c2ccc(F)cc2)cc1` (stereo unspecified), the Potency was “inactive”.
In the case of `COc1ccc(N2CCN(S(=O)(=O)c3cc(Br)cnc3N)CC2)cc1`, the Potency is reported as “inactive”.
For `COc1cccc(CN(C)C(=O)CC[C@H]2O[C@@H](n3cnc4c(NC(=O)c5ccccc5)ncnc43)[C@H](O)[C@@H]2O)c1`, the Potency was “inactive”.
With `O=c1c2ccccc2nc2n1C(CSc1ccc(F)cc1)CN2` (stereo unspecified) the Potency was “inactive”.
In the case of `C#CCOCCOCCOCCNc1nc(N2CCN(C(=O)C([C@@H](C)CC)n3cc(C(N)COC(=O)C(F)(F)F)nn3)CC2)nc(N2CCN(C(=O)[C@H](Cc3ccc(O)cc3)n3cc(C(N)[C@H](C)CC)nn3)CC2)n1` (stereo partly specified), the Potency is reported as “inactive”.
With `CCOc1ccc(C2CC(=O)c3c([nH]c(C(=O)OCc4ccccc4)c3C)C2)cc1` (stereo unspecified) the Potency was 13 µM (active).
For `CC1CCN(C(=O)CCc2nnc3ccc(NCc4ccco4)nn23)CC1`, the Potency was “inactive”.
In the case of `CN(c1ccc(C(=O)NCCC2=CCCCC2)cc1)S(C)(=O)=O`, the Potency is reported as “inactive”.
In the case of `Cc1ccc(C(=O)N/N=C/c2cccc3ccccc23)cn1`, the Potency is reported as “inactive”.
For `COc1ccc(NC(=O)CCCC2CCCCC2)c(OC)c1`, the Potency was “inactive”.
With `CC1=C(N2CCN(c3ncccn3)CC2)CCC1=O` the Potency was “inactive”.
For `Cc1ccc(N(Cc2cc3ccccc3[nH]c2=O)C(=O)c2cccs2)cc1`, the Potency was “inactive”.
For `CC(=O)Nc1ccc(S(=O)(=O)N(C)c2nc3ccccc3nc2Cl)cc1`, the Potency was “inactive”.
In the case of `O=C(COc1ccccc1Cl)Nc1ccccc1C(=O)NC1CC1`, the Potency is reported as 23.1 µM (active).
Potency is the fitted concentration of half-maximal effect.
